Entries with a potency or affinity are not part of this list.
Target: NAD-dependent protein deacylase sirtuin-5, mitochondrial (Homo sapiens) (UniProt Q9NXA8)
Assay: blockers of sirtuin-5 peptide desuccinylation – biochemical, fluorescence imaging, cherry-pick, set 6, dose response (AID 720597);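 also: lower AMC signal can also come from blocking the trypsin step; 0% = median of neutral control wells and -100% = median of positive control wells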
Conditions: Purified SirT5, succinyl-peptide-AMC/trypsin fluorescence; series mostly up to 15 µM; activity change, negative = inhibition: at the top concentration;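 active = fitted half-maximal dose no more than twice the top valid tested dose, for compounds that lower signal; inconclusive = fit invalid, or curve flat with activity between -70 and -30; inactive = potency past limit, curve flat within ±30, or signal increasing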

Sequence of NAD-dependent protein deacylase sirtuin-5, mitochondrial (Homo sapiens) (Q9NXA8 whole entry, looked up): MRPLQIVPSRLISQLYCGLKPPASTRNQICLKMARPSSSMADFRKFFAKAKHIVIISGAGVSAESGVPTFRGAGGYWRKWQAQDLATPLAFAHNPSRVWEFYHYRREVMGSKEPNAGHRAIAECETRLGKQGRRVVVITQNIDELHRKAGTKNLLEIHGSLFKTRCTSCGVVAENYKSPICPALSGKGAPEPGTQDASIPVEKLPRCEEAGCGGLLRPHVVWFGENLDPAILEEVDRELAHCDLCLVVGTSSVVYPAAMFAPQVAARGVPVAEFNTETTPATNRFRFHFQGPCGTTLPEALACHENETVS

Activity change, negative = inhibition, inactive:
C[C@H](CO)N1C[C@H](C)[C@H](CN(C)Cc2ccc(-c3ccccc3)cc2)Oc2cc(C#CC(C)(C)O)ccc2S1(=O)=O -17.6%
CO[C@@H](C(=O)N(C)C[C@H]1OCc2ccccc2-c2ccccc2C(=O)N([C@@H](C)CO)C[C@@H]1C)c1ccccc1 32.8%
O=S(=O)(N[C@H]1CC[C@H](CCn2cc(-c3cccc(F)c3)nn2)O[C@H]1CO)c1ccc(F)cc1 -26.3%
Cc1ccc(S(=O)(=O)N(C)C[C@H]2OCCCC[C@H](C)Oc3ccc(NS(=O)(=O)c4ccc(Cl)cc4)cc3C(=O)N([C@@H](C)CO)C[C@H]2C)cc1 -27.4%
C[C@@H]1CN([C@@H](C)CO)C(=O)c2cc(NC(=O)Cc3cn(C)c4ccccc34)ccc2O[C@@H]1CN(C)Cc1ccc(Oc2ccccc2)cc1 -10.4%
CS(=O)(=O)N(CC(=O)NC1CCCCC1)c1cccc(F)c1 -0.763% [at 16 µM]
C[C@@H]1CCCCO[C@@H](CN(C)CC2CCCCC2)[C@@H](C)CN([C@@H](C)CO)C(=O)c2cc(NS(=O)(=O)c3ccc(F)cc3)ccc2O1 -4.34%
COc1ccc(S(=O)(=O)N(C)C[C@H]2OCCCC[C@H](C)Oc3ccc(NS(=O)(=O)c4ccc(C)cc4)cc3C(=O)N([C@@H](C)CO)C[C@@H]2C)cc1 -19.4%
COCC(=O)Nc1ccc2c(c1)C(=O)N(C)C[C@@H](OC)[C@H](C)CN(Cc1ccccn1)[C@H](C)CO2 7.75% [at 16 µM]
C[C@@H]1CN([C@H](C)CO)S(=O)(=O)c2ccc(C#Cc3ccc(F)cc3)cc2O[C@H]1CN(C)C(=O)NC1CCCCC1 -8.32%
C[C@@H]1CN([C@H](C)CO)C(=O)Cc2cc(NS(=O)(=O)c3ccccc3)ccc2O[C@H]1CN(C)Cc1ccc(Cl)c(Cl)c1 -4.25%
C[C@@H]1CN([C@@H](C)CO)C(=O)Cc2cc(NS(=O)(=O)c3ccc(Cl)cc3)ccc2O[C@@H]1CN(C)CC1CCCCC1 20.2%
CC(C)NC(=O)Nc1ccc2c(c1)C(=O)N([C@H](C)CO)C[C@H](C)[C@@H](CN(C)Cc1ccc(Cl)c(Cl)c1)O2 7.9%
CN(C)c1ccc2c(c1)[C@@H]1C[C@@H](CC(=O)NCc3ccccc3)O[C@H](CO)[C@@H]1O2 -3.65%
O=C(c1cccnc1)N1CCCCN2[C@H](CO)[C@@H](c3ccc(C#Cc4ccccn4)cc3)[C@@H]2C1 -14.5%
Cc1cccc(-c2ccc([C@@H]3[C@@H](CO)N4CCCCN(S(=O)(=O)c5ccccc5F)C[C@H]34)cc2)c1 -19.2%
C[C@@H]1CN([C@H](C)CO)S(=O)(=O)c2ccc(-c3cccc(F)c3)cc2O[C@@H]1CN(C)S(=O)(=O)c1ccc(F)cc1 -13.2%
Cc1ccc(S(=O)(=O)N(C)C[C@@H]2OCCCC[C@H](C)Oc3ccc(NS(=O)(=O)c4ccc(F)cc4)cc3C(=O)N([C@H](C)CO)C[C@@H]2C)cc1 -20.2%
COc1ccc(S(=O)(=O)Nc2ccc3c(c2)C(=O)N([C@H](C)CO)C[C@@H](C)[C@H](CN(C)Cc2ccc(C(F)(F)F)cc2)OCCCC[C@H](C)O3)cc1 -14.8%
COc1ccc(NC(=O)Nc2ccc3c(c2)C(=O)N([C@H](C)CO)C[C@H](C)[C@@H](CN(C)S(=O)(=O)c2cccs2)OCCCC[C@@H](C)O3)cc1 -4.68%
COc1ccc(S(=O)(=O)N(C)C[C@H]2Oc3cc(C#CC4CC4)ccc3S(=O)(=O)N([C@@H](C)CO)C[C@@H]2C)cc1 11.5%
CC(C)CC#Cc1ccc2c(c1)O[C@@H](CN(C)C(=O)C1CCCCC1)[C@@H](C)CN([C@H](C)CO)S2(=O)=O -8.59%
CCN(C[C@@H]1[C@@H](c2ccccc2)[C@H](CO)N1C(=O)C1CC1)C(=O)NC1CCCC1 38.9%
COc1ccccc1-c1ccc2c(c1)O[C@@H](CN(C)Cc1ccc3c(c1)OCO3)[C@H](C)CN([C@@H](C)CO)S2(=O)=O 22%
COc1ccc(NC(=O)N(C)C[C@H]2Oc3cc(C#CCC(C)C)ccc3S(=O)(=O)N([C@H](C)CO)C[C@@H]2C)cc1 -3.37%
C[C@@H]1CN([C@H](C)CO)C(=O)c2cc(NS(=O)(=O)c3ccc(Cl)cc3)ccc2O[C@@H](C)CCCCO[C@H]1CN(C)C(=O)Nc1ccc(C(F)(F)F)cc1 -1.82%
CNC[C@H]1Oc2ccc(NC(=O)Nc3ccc(F)cc3)cc2CC(=O)N([C@H](C)CO)C[C@H]1C 3.19%
CCC(=O)N1CCCCN2[C@H](CO)[C@H](c3ccc(-c4cccc(C#N)c4)cc3)[C@@H]2C1 -2.5%
COc1ccccc1C#Cc1ccc([C@H]2[C@@H](CO)N3CCCCN(C(=O)C4CCCC4)C[C@@H]23)cc1 1.76%

Source: PubChem BioAssay AID720597 (Broad Institute, 2013)
